Binding signal data for 14 sequences are collected here from article PMC3218832.

Among the targets are RELARELA (p65 homodimer) (Homo sapiens, UniProt Q04206 1-307); p50p50 homodimer (Homo sapiens, UniProt P19838 7-356); RELB subunit;p50 subunit (Homo sapiens;Homo sapiens, UniProt Q01201;P19838 120-401;7-356).
Common to all, as to assay: protein binding microarray; high values mean tight binding
Conditions in all cases: dsDNA, one strand shown

A further assay deals with T1, p52p52 homodimer (Homo sapiens, UniProt Q00653 4-332).
T1 sequence: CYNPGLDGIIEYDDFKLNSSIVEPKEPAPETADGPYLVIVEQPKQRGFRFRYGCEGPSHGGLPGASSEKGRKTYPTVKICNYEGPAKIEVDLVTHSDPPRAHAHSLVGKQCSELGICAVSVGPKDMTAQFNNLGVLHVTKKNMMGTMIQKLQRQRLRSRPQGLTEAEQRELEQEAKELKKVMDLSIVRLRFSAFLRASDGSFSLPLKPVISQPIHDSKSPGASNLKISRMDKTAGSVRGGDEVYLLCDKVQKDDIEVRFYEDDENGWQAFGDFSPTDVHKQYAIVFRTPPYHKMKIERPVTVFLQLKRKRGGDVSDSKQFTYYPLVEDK

Assay [1] addresses RELA (p65) subunit of heterodimer;p50 subunit (Homo sapiens;Homo sapiens, UniProt Q04206;P19838 1-307;7-356).
Assay [2] deals with RELA (p65) subunit of heterodimer;p52 subunit (Homo sapiens;Homo sapiens, UniProt Q04206;Q00653 1-307;4-332).
The target of another assay is T2, RELB subunit;p52 subunit (Homo sapiens;Homo sapiens, UniProt Q01201;Q00653 120-401;4-332).
T2 sequence 1: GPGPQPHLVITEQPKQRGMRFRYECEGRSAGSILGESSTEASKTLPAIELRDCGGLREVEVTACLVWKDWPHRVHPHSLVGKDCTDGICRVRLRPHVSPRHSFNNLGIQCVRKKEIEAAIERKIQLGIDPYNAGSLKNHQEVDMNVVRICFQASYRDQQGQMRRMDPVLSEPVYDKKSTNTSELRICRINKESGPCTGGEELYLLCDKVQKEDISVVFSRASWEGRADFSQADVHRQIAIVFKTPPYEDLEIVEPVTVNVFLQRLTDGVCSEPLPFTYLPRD
T2 sequence 2: T1 sequence

The target in assay [3] is C-Rel subunit;p50 subunit (Homo sapiens;Homo sapiens, UniProt Q04864;P19838 1-285;7-356).
For assay [4], the target named is T3, C-Rel subunit;p52 subunit (Homo sapiens;Homo sapiens, UniProt Q04864;Q00653 1-285;4-332).
T3 sequence 1: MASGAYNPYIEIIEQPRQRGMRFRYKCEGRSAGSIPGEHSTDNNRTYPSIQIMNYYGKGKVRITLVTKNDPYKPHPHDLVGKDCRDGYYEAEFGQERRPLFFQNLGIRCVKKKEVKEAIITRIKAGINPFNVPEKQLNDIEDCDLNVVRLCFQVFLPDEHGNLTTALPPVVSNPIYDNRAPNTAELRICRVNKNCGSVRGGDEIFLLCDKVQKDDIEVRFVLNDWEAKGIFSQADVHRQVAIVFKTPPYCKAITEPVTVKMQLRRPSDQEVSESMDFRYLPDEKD
T3 sequence 2: T1 sequence

RELARELA (p65 homodimer), sequence (Q04206 1-307): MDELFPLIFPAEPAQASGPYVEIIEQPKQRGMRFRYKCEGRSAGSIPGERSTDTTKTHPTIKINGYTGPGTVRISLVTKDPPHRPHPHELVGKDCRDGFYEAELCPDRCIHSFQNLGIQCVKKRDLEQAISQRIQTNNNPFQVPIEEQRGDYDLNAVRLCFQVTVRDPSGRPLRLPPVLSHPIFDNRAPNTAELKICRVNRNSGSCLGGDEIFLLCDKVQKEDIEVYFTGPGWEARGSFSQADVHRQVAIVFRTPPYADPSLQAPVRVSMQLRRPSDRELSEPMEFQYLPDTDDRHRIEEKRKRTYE
RELA (p65) subunit of heterodimer;p50 subunit, sequence (Q04206 1-307, chain 1 of 2): as the sequence (Q04206 1-307) above
RELA (p65) subunit of heterodimer;p50 subunit, sequence (P19838 7-356, chain 2 of 2): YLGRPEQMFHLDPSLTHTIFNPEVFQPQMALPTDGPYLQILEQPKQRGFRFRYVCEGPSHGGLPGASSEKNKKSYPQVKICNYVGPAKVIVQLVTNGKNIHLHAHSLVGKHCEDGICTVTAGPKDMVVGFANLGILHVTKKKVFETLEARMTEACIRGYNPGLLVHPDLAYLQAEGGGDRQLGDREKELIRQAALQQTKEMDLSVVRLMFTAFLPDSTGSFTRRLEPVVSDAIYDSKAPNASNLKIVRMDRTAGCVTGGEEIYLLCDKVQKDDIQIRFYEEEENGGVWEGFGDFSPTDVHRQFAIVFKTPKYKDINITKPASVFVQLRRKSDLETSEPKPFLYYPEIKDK
p50p50 homodimer, sequence (P19838 7-356): as the sequence (P19838 7-356, chain 2 of 2) above

As for GAGGGCACCCT, the binding signal was -0.976 z-score in the assay with RELARELA (p65 homodimer); -1.27 z-score with p50p50 homodimer; -0.651 z-score with p52p52 homodimer; -0.906 z-score in assay [1]; -0.74 z-score in assay [2]; -0.75 z-score with RELB subunit;p50 subunit. The binding signal was -0.795 z-score with RELB subunit;p52 subunit, -1.04 z-score in assay [3] and -0.757 z-score in [4].

Consider AAAAACATCCT, for which the binding signal is -0.23 z-score in the assay with RELARELA (p65 homodimer); -0.94 z-score with p50p50 homodimer; -0.575 z-score with p52p52 homodimer; -0.766 z-score in [1]; -0.82 z-score in assay [2]; -0.865 z-score with RELB subunit;p50 subunit. For the same sequence, the binding signal was -0.741 z-score in the assay with RELB subunit;p52 subunit, -1.09 z-score in [3] and -0.784 z-score in assay [4].

For GAGAACTTCCT, the binding signal is 0.439 z-score in the assay with RELARELA (p65 homodimer); -0.697 z-score with p50p50 homodimer; -0.718 z-score with p52p52 homodimer; -0.503 z-score in [1]; -0.731 z-score in [2]; -0.944 z-score with RELB subunit;p50 subunit. Also, the binding signal with RELB subunit;p52 subunit is -0.781 z-score; in assay [3], -0.692 z-score; in [4], -0.645 z-score.

As for AAGAGCATCCT, the binding signal with RELARELA (p65 homodimer) was -0.702 z-score; in the assay with p50p50 homodimer, -1.75 z-score; with p52p52 homodimer, -0.753 z-score; in assay [1], -1.09 z-score; in assay [2] it was -1.17 z-score; in the assay with RELB subunit;p50 subunit, -1.16 z-score. For the same sequence, the binding signal with RELB subunit;p52 subunit was -0.978 z-score; in assay [3], -1.52 z-score; in assay [4], -1.15 z-score.

As for GAGATATCCCC, the binding signal in the assay with RELARELA (p65 homodimer) worked out at 0.294 z-score; with p50p50 homodimer, 1.12 z-score; with p52p52 homodimer, 1.16 z-score; in assay [1] it was 1.33 z-score; in assay [2] it was 1.3 z-score; with RELB subunit;p50 subunit it was 1.08 z-score. Besides, the binding signal with RELB subunit;p52 subunit turned out to be 0.95 z-score; in assay [3] it was 0.698 z-score; in [4] it was 0.964 z-score.

With AGATGGTCCCC, the binding signal is -0.243 z-score with RELARELA (p65 homodimer); 0.441 z-score in the assay with p50p50 homodimer; 0.342 z-score in the assay with p52p52 homodimer; 0.0737 z-score in assay [1]; 0.172 z-score in [2]; 0.435 z-score in the assay with RELB subunit;p50 subunit. Also, the binding signal turned out to be 0.355 z-score with RELB subunit;p52 subunit, 0.292 z-score in [3] and 0.217 z-score in assay [4].

For the sequence CGGTATCCCCC, the binding signal came to 0.855 z-score in the assay with RELARELA (p65 homodimer); 1.13 z-score in the assay with p50p50 homodimer; 2.07 z-score with p52p52 homodimer; 1.69 z-score in assay [1]; 1.56 z-score in [2]; 1.33 z-score with RELB subunit;p50 subunit. The figures for the binding signal (with RELB subunit;p52 subunit; in assay [3]; in assay [4]) were 1.65 z-score, 1.23 z-score and 1.71 z-score, respectively.

For the sequence GAGGATTCCCC, the binding signal is 2 z-score with RELARELA (p65 homodimer); 1.1 z-score with p50p50 homodimer; 2.67 z-score with p52p52 homodimer; 2.18 z-score in [1]; 2.19 z-score in [2]; 2.43 z-score with RELB subunit;p50 subunit. The values for the binding signal (in the assay with RELB subunit;p52 subunit; in assay [3]; in assay [4]) were 2.09 z-score, 1.54 z-score and 2.11 z-score, respectively.

On to GAGAAACCCCC, for which the binding signal turned out to be 1.35 z-score with RELARELA (p65 homodimer); 1.41 z-score with p50p50 homodimer; 2.15 z-score in the assay with p52p52 homodimer; 2.14 z-score in assay [1]; 2 z-score in assay [2]; 1.98 z-score in the assay with RELB subunit;p50 subunit. Besides, the figures for the binding signal (with RELB subunit;p52 subunit; in assay [3]; in assay [4]) were 2.04 z-score, 1.45 z-score and 2.14 z-score, respectively.

In the case of CGGTGGTTCCT, the binding signal in the assay with RELARELA (p65 homodimer) amounted to 0.0744 z-score; in the assay with p50p50 homodimer it was 0.731 z-score; with p52p52 homodimer, 1.05 z-score; in assay [1], 0.41 z-score; in assay [2] it was 0.701 z-score; in the assay with RELB subunit;p50 subunit, 0.293 z-score. Besides, the binding signal was 0.552 z-score in the assay with RELB subunit;p52 subunit, -0.0201 z-score in assay [3] and 0.719 z-score in [4].

As for GGGAACCCCCC, the binding signal came out at 2.47 z-score with RELARELA (p65 homodimer); 1.16 z-score with p50p50 homodimer; 3.03 z-score with p52p52 homodimer; 2.69 z-score in assay [1]; 2.78 z-score in [2]; 2.09 z-score with RELB subunit;p50 subunit. The binding signal in the assay with RELB subunit;p52 subunit came to 2.68 z-score; in [3], 2.19 z-score; in [4] it was 2.96 z-score.

On to CGATAGCCCCC, for which the binding signal was -0.556 z-score with RELARELA (p65 homodimer); 0.93 z-score in the assay with p50p50 homodimer; 0.275 z-score with p52p52 homodimer; 0.352 z-score in assay [1]; 0.57 z-score in [2]; 0.492 z-score with RELB subunit;p50 subunit. The values for the binding signal (with RELB subunit;p52 subunit; in assay [3]; in assay [4]) were 0.523 z-score, 0.288 z-score and 0.258 z-score, respectively.

Consider CAATATACCCC, for which the binding signal is -0.012 z-score with RELARELA (p65 homodimer); 0.317 z-score in the assay with p50p50 homodimer; 0.195 z-score with p52p52 homodimer; 0.199 z-score in assay [1]; 0.442 z-score in assay [2]; 0.428 z-score in the assay with RELB subunit;p50 subunit. Further, the binding signal in the assay with RELB subunit;p52 subunit came out at 0.992 z-score; in assay [3], 0.384 z-score; in assay [4], 0.51 z-score.

Turning to CAGGAAACCCC, the binding signal with RELARELA (p65 homodimer) was determined as 2.37 z-score; with p50p50 homodimer it was 1.03 z-score; with p52p52 homodimer, 1.38 z-score; in assay [1] it was 1.38 z-score; in assay [2] it was 1.31 z-score; in the assay with RELB subunit;p50 subunit, 0.925 z-score. Also, the binding signal was determined as 1.39 z-score in the assay with RELB subunit;p52 subunit, 1.04 z-score in assay [3] and 1.76 z-score in assay [4].
